Reference: PubChem BioAssay (Tox21)
Results filed as inconclusive are left out. Unmarked numbers belong to inactive results. Calls of active or inactive are those of the source. The call rests on the fitted dose curve; in most records, active means well fitted cell-killing curve with a large enough effect in the repeat runs; inconclusive means weak or mixed curves, or effect the other way; inactive means no such curve, though single readings can be large or run the other way.

assay: qHTS assay to identify small molecule antagonists of the retinoid-related orphan receptor gamma (ROR-gamma) signaling pathway - cell viability counter screen (AID 1159520); details: Tet-on RORgamma CHO cells viability, ATP luminescence, 16 h; series mostly up to 92.4 µM; activity, negative = cytotoxicity: at the top concentration; further: nearly all actives have a fitted effect of over 50% in size
Description: U.S. Tox21 Program National Center for Advancing Translational Sciences [NCATS] NIH Chemical Genomics Center [NCGC] U.S. Environmental Protection Agency [EPA] National Institutes of Environmental Health Sciences [NIEHS] National Toxicology Program [NTP] U.S. Food and Drug Administration [FDA] Tox21 Assay Overview: Nuclear steroid hormone receptors are involved in many biological processes including inflammatory responses, cell proliferation, and apoptosis. Environmental factors or compounds disrupting these nuclear receptor pathways and gene expression may promote susceptibility to immunotoxicants and autoimmune diseases. One important group of these expression factors are the retinoid-related orphan receptors. To assess compounds that may interfere with the retinoid-related orphan receptor gamma (ROR-gamma) transcription factor, a cell-based luciferase assay was used. The CHO cell-based assay utilizes a TET-inducible ROR expression factor and ROR response element-LUC reporter gene. Reporter gene activity was induced using Doxycycline Hyclate and measured after 16 hr incubation. Tet-on ROR gamma CHO cells were used to screen against the Tox21 10K compound library for cytotoxicity by measuring the viability of the cells based on the quantitation of the ATP.
Tox21 Assay Protocol Summary: Tet-on ROR gamma CHO cells were dispensed at 1,000 cells in 4 uL of culture medium per well into white wall/solid bottom 1536-well plates using a Multidrop Combi (Thermo Scientific, Waltham, MA) dispenser. Following incubation at 37 C and 5% CO2 for 4 hr, 23 nL of compounds dissolved in DMSO, positive controls or DMSO only were transferred by a Pintool station (Kalypsys, San Diego, CA) and after 2 hr incubation at 37 C, one ul of 1 uM (final concentration) of Doxycycline Hyclate was added to all the wells by using a Flying Reagent Dispenser (FRD) (Aurora Discovery, San Diego, CA). After 16 hr incubation at 37 C and 5% CO2, 5 uL of CellTiter-Glo reagent (Promega Corporation, Madison, WI) was added to each assay plate using FRD. After 30 min incubation at room temperature, luminescence was quantified on a ViewLux plate reader (Perkin Elmer, Waltham, MA).
On the % scale 0 is the no-effect control and ±100 the full control effect; potency means the concentration at half of the fitted maximal effect.

| SMILES | activity, negative = cytotoxicity | Potency |
| --- | --- | --- |
| CCCCCCCCO[C@@H]1O[C@H](CO)[C@@H](O)[C@H](O)[C@H]1O | -0.67% |  |
| CC1=CCCC(C)(C)C12CCC(C)O2 (stereo not given) | 2.32% |  |
| CCCCCCCCCCCc1ccccc1 | -4.99% |  |
| Nc1cccc([N+](=O)[O-])c1 | -19.1% |  |
| C/C=C/C=C/CO | -4.68% |  |
| NCC(=O)O | -1.28% [at 19 µM] |  |
| c1ccc(C(O[C@H]2CCCN(CCc3ccc4c(c3)OCO4)C2)c2ccccc2)cc1 | -12.8% [at 42.5 µM] |  |
| CC(C)OC(=O)C(C)N(C(=O)c1ccccc1)c1ccc(F)c(Cl)c1 (stereo not given) | -15% |  |
| Cc1cccc(C)c1NC(=O)CN(CC(=O)O)CC(=O)O | 5.41% [at 42.5 µM] |  |
| O=C(NCCO[N+](=O)[O-])c1cccnc1 | 1.88% [at 42.5 µM] |  |
| CCN(CC)c1ccc2c(-c3ccccc3C(=O)O)c3ccc(=[N+](CC)CC)cc-3oc2c1 |  | 19.3 µM (active) |
| CC(C)C[C@H]1C(=O)N2CCC[C@H]2[C@]2(O)O[C@](NC(=O)[C@@H]3C=C4c5cccc6[nH]c(Br)c(c56)C[C@H]4N(C)C3)(C(C)C)C(=O)N12 | -11.6% [at 42.5 µM] |  |
| CCCCCC[C@@H](O)C/C=C\CCCCCCCC(=O)OC | 3.4% |  |
| CC(C)(CO)[N+](=O)[O-] | 1.52% |  |
| O=[N+]([O-])c1cccc(S(=O)(=O)O)c1 | -0.194% |  |
| c1cc(CCCc2ccncc2)ccn1 | 2.03% |  |
| CCC(C)O (stereo not given) | 3.57% |  |
| COc1ccc(C(=O)N2CCN(CC(=O)N3CCOCC3)CC2)cc1 | 4.12% [at 42.5 µM] |  |
| CCOC(=O)COC(=O)c1cc(Oc2ccc(C(F)(F)F)cc2Cl)ccc1[N+](=O)[O-] | -14.1% |  |
| CCOC(=O)NCCOc1ccc(Oc2ccccc2)cc1 | -11% |  |

| SMILES | activity, negative = cytotoxicity | Potency |
| --- | --- | --- |
| Cc1oc(-c2ccccc2)nc1CCOc1cccc2c1ccn2CCC(=O)O | 1.63% |  |
| CCOC(=O)Cc1cccc2ccccc12 | 0.111% |  |
| CCn1cc(C(=O)O)c(=O)c2cnc(N3CCNCC3)nc21 | 4.42% [at 42.5 µM] |  |
| COCCCN1CCC(NC(=O)c2cc(Cl)c(N)c3c2OCC3)CC1 | -2.38% [at 42.5 µM] |  |
| O=C(c1ccc(F)cc1)C1CCN(CCn2c(=S)[nH]c3ccccc3c2=O)CC1 | -6.71% [at 42.5 µM] |  |
| Cc1cccc(C)c1OCC(=O)N[C@@H](Cc1ccccc1)[C@@H](O)C[C@H](Cc1ccccc1)NC(=O)[C@H](C(C)C)N1CCCNC1=O | -19.6% [at 42.5 µM] |  |
| O=C(O)CC(=O)C(=O)O | -8.77% |  |
| Nc1ncn([C@H]2C[C@H](O)[C@@H](CO)O2)c(=O)n1 | 4.82% [at 42.5 µM] |  |
| C=CC1CC2C=CC1C2 (stereo not given) | 5% |  |
| CC1CCC(=O)C1=O (stereo not given) | 12.8% |  |
| CCN(CC)CCNc1ccc(CNC=O)c2sc3ccc(OC)cc3c(=O)c12 |  | 54.5 µM (active) |
| CC(=O)c1ccc2c(c1)N(CCCN1CCC(CCO)CC1)c1ccccc1S2 | -9.66% [at 42.5 µM] |  |
| CCC(C)c1cc(C(C)(C)C)c(O)c(C(C)(C)C)c1 (stereo not given) | 2.97% |  |
| CCCCCCCCCc1ccc(OCCOCCO)cc1 | -19.5% [at 42.5 µM] |  |
| COC(C)OC | -9.41% |  |
| CCCCCCCC/C=C\CCCCCCCC(=O)OCC | 6.48% |  |
| NC(=O)C(c1ccccc1)(c1ccccc1)[C@@H]1CCN(CCc2ccc3c(c2)CCO3)C1 | -14.4% [at 42.5 µM] |  |
| CNCCCN1c2ccccc2CCc2ccccc21 | -9.07% [at 42.5 µM] |  |
| CN1CCN(C(c2ccccc2)c2ccccc2)CC1 | 1.89% [at 42.5 µM] |  |
| COc1cc2c(cc1OC)C(C(C(=O)N(CCc1ccc(OC)c(OC)c1OC)CCc1ccc(OC)c(OC)c1OC)c1ccccc1)=NCC2 (stereo not given) | -13.4% [at 42.5 µM] |  |
